This is a sample that favours compounds with a hit; in the whole collection about 17% have one here.
HepG2 tox: counter-screen for TGF-b inhibitors: cytotoxicity in HepG2 cells; HepG2 CAGA-GFP viability, ATP luminescence, 18 h; Potency, µM (highest dose often 46.1 µM), without a hit: top-dose activity change, negative = cytotoxicity, hits mostly cytotoxic; hit rate 0.76% among 410,000
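HepG2 CAGA-GFP cells (1000/well, DMEM with 1% FBS) received compound, then TGF-beta at 500 pg/mL final, and were incubated 18 hours at 37 degrees C. Viability was read by CellTiter-Glo luminescence. Media-only wells were set as complete cell-killing and DMSO as no toxicity.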
TDP1 cell noCPT: qHTS for Inhibitors of human tyrosyl-DNA phosphodiesterase 1 (TDP1): qHTS in cells in absence of CPT | Potency, µM (series often up to 46.2 µM), for inactives: top-dose activity change, negative = growth inhibition, hits mostly inhibitors | AID 686978, 2013 | hit rate 15% among 420,000 | DT40 Tdp1-/- hTDP1 cells, no CPT, ATP luminescence, 48 h; note: % is set by controls: 0 for no effect and ±100 for the full control effect; nearly all actives have a fitted effect of over 55% in size
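Compound effects on proliferation are scored in DT40 Tdp1-/-;hTDP1 cells in the absence of CPT. ATP levels (CellTiter-Glo luminescence) are recorded after a ≥48 hr, 37 °C incubation.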
S2 tox: reduces viability in counter-screen for ATXN expression inhibitors | Potency, µM (top dose mostly 56.7 µM), hits mostly cytotoxic | S2 cells (HEK-293 line with an ATXN2-luciferase reporter) viability, CellTiter-Fluor protease fluorescence, 24 h | AID 651635 | hit rate 0.49% among 400,000; note: nearly all actives have a fitted effect of over 40% in size
ATXN2 expr inh: reduces ATXN2 reporter expression in HEK-293 cells; hit rate 0.72% among 360,000; HEK-293 ATXN2-luciferase reporter, luminescence, 24 h; Potency, µM (highest dose often 57 µM), for inactives: top-dose activity change, negative = inhibition, usual class: inhibitors; note: % is set by controls: 0 for no effect and ±100 for the full control effect; nearly all actives have a fitted effect of over 55% in size
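ATXN2-luciferase reporter cells (luciferase flanked by upstream and downstream ATXN2 gene portions) were treated 24 h at 37 °C with compounds at up to 57 uM. SteadyGlo luminescence gave expression; GF-AFC fluorescence gave viability.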
DT40 TDP1 CPT: growth inhibition of DT40 Tdp1-/-;hTDP1 cells with camptothecin (screen for TDP1 inhibitors). hit rate 12% among 420,000. chicken DT40 Tdp1-/-;hTDP1 cells + 20 nM CPT, ATP luminescence, 48 h. AID 686979. Potency, µM (highest dose often 46.2 µM), without a hit: top-dose activity change, negative = growth inhibition, usual class: inhibitors; note: % is set by controls: 0 for no effect and ±100 for the full control effect; nearly all actives have a fitted effect of over 55% in size
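Chicken DT40 Tdp1-/- cells stably complemented with human TDP1 were seeded at 400 cells/well in medium containing 20 nM camptothecin, exposed to pin-transferred compounds, and grown at 37 °C for at least 48 hr. Viability was read as ATP luminescence.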
TGFb inhibitor: inhibitors of TGF-b signaling; HepG2 CAGA-GFP TGF-b/SMAD3 reporter, GFP fluorescence, 18 h; TGF-beta stimulated, 500 pg/mL final; Potency, µM (titrated, usually from 46.1 µM), without a hit: at the top dose activity, negative = inhibition, most hits filed as inhibitors; hit rate 1.2% among 410,000; note: % is set by controls: 0 for no effect and ±100 for the full control effect; nearly all actives have a fitted effect of over 65% in size
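Inhibition was scored as loss of TGF-beta-induced (500 pg/mL final, 18 hours, 37 degrees C) GFP in HEPG2 cells carrying a CAGA-GFP reporter, in DMEM with 1% FBS. Well GFP was summed per cell; Activity was normalised to unstimulated and stimulated DMSO wells, then concentration-response fitting.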
Starred values were filed as active, the others as inactive; i = inactive; ? = inconclusive; · = not tested or not shown; ! = repeats disagree; [ ] = dose if it differs, or a comment. Calls come from the whole dose curve; as a rule, active = well fitted curve in the direction sought with a large enough effect; inconclusive = small, poorly fitted or top-dose-only effect, or another doubt; inactive = no such curve, though single readings can be large; an effect the other way counts as inactive or inconclusive. Potency is the fitted concentration of half-maximal effect.

SMILES	HepG2 tox	TDP1 cell noCPT	S2 tox	ATXN2 expr inh	DT40 TDP1 CPT	TGFb inhibitor
COc1ccccc1CN1CCC(CNS(=O)(=O)c2cc(-c3onc(C)c3C)ccc2OC)CC1	-16%	21µM*	i	-36%	21µM*	?
O=C(CCN1CCOCC1)N/N=C/c1cc(Br)cc(Br)c1O	-37%	18µM*	·	-15%[11.3 µM]	6.5µM*	-38%
CCCCn1nnnc1C(c1cc2ccccc2o1)N1CCN(c2cc(C)nc3ccccc23)CC1 (stereo unspecified)	·	?	4.5µM*	?	?	·
Cc1cc(C)c(CSc2ncc(-c3ccc([N+](=O)[O-])cc3)[nH]2)c(C)c1	-9%	10µM*	i	?	16µM*	?
CCOc1ccc(CCNC(=O)c2cccc(-n3cnnn3)c2)cc1OCC	-5%	?	?	-2%	?	0%
O=C(NC(O)C(=O)c1ccccc1)c1cccs1 (stereo unspecified)	4%	?	i	0%	?	-22%
COc1ccc(N(C(=O)CNC(=O)c2cccs2)C(C(=O)NC2CCCC2)c2ccncc2)cc1 (stereo unspecified)	5%	21%	i	4%	-7%	-1%
COc1ccccc1CCNC(=O)Cc1c(C)c2cc3c(C)coc3cc2oc1=O	-9%	?	·	·	?	-15%
O=C(N/N=C/c1cccnc1)c1ccccc1Br	3%	-2%	i	-6%	6%	-1%
COc1cc(/C=C2/SC(=O)N(Cc3ccccc3Cl)C2=O)ccc1OCc1ccncc1	11%	?	i	-13%	18µM*	8%
Cc1ccc(-c2c(NCCc3ccccc3)c(=O)c2=O)cc1	-8%	-19%	i	-24%	0%	-24%
Cc1nonc1CC(=O)N1CCc2c([nH]c3ccccc23)C1c1ccccc1F (stereo unspecified)	-5%	?	i	14%	?	9%
O=C(N/N=C/C=C/c1ccccc1)c1ccncc1	3%	21µM*	i	9%	?	1%
O=C(NN=C1CCCC1)C(=O)Nc1cccc(C(F)(F)F)c1	-13%	-10%	i	-5%	-23%	-24%
CCOc1cc(/C=N/O)ccc1OCc1ccc(C)cc1	-24%	23µM*	i	47%	?	?
Cc1ccc(C(=O)Nc2ccc3c(c2)C(=O)N(C)C3=O)c(C)c1	1%	-12%	i	14%	-2%	-22%
CC1CCCCN1CCNC(=O)C1CCCN(c2ncnc3c2nc2n3CCCCC2)C1 (stereo unspecified)	-17%	-27%	i	-6%	16%	-5%
COc1cccc(NC(=O)N2CCC(n3c(C)nc4cccnc43)CC2)c1	-8%	3%	i	-6%	-13%	36%
Cc1ccc(Cn2c(=O)c3cccnc3n(CC(=O)Nc3cccc(C(F)(F)F)c3)c2=O)cc1	-34%	16µM*	i	-17%	?	?
Cc1ccc2[nH]c3c(NCCN4CCOCC4)ncnc3c2c1	2%	?	i	-23%	?	-3%
O=C(NCc1c(Cl)cccc1Cl)c1ccc2nnsc2c1	-38%	?	i	-18%	?	0%
O=c1nc(N/N=C/c2c[nH]c3ccccc23)cn[nH]1	-8%	?	i	-23%	0%	?
COc1ccc(CCNC(=O)CCc2cn(Cc3ccc(C)cc3)c3ccccc23)c(OC)c1OC	-23%	?	·	·	?	?
COC(=O)c1c(-c2c(Cl)cccc2Cl)noc1NC(=O)NN1CCCCC1	30%	16µM*	i	-1%	?	-2%
CC(C)C(=O)N1CCN(c2ccc([N+](=O)[O-])c(NC(C)c3ccccc3)c2)CC1 (stereo unspecified)	-15%	16µM*	i	-18%	?	?
SMILES	HepG2 tox	TDP1 cell noCPT	S2 tox	ATXN2 expr inh	DT40 TDP1 CPT	TGFb inhibitor
COc1ccccc1-c1ccnc(-n2ncc(C(=O)NCCc3cccnc3)c2C)n1	·	-2%	i	·	4%[9.04 µM]	·
O=C(CSc1nc2ccccc2c(=O)[nH]1)Nc1cccc([N+](=O)[O-])c1	-43%	-9%	i	-5%	-28%	4%
O=C(NCc1ccccc1)C(C1CC1)n1c(-c2cccs2)nc2ccccc21 (stereo unspecified)	·	9.2µM*	·	·	10µM*	·
COC(=O)C1=C(C)NC(C)=C(C(=O)OC)C1C(=O)OC(C)C(=O)c1ccccc1 (stereo unspecified)	20%	?	i	6%	-18%	34%
Cc1cccc(-n2ncc3c(NCc4ccco4)ncnc32)c1	2%	12µM*	i	46%	13µM*	-1%
CCn1nc(C)cc1C(=O)NCCN1Cc2ccccc2OC(c2ccccc2F)C1 (stereo unspecified)	·	16µM*	?	·	?	·
CC(=O)Nc1cnc(/C=C\CCCO)cn1	1%	-1%	i	3%	0%	0%
CCN(CC)c1ccc(C(=O)OCc2cc(=O)oc3cc(O)ccc23)cc1	-15%	16µM*	i	?	?	3%
Cc1cc(-c2ccc(S(=O)(=O)Nc3ccc(Cl)cc3)cc2)on1	-41%	18µM*	·	·	16µM*	-9%
Cc1ccccc1-c1nc(CN2CCCC(C(=O)NCCCN3CCOCC3)C2)c(C)o1 (stereo unspecified)	-26%	?	?	-10%	3%	?
COc1ccc(CCNC(=O)NCc2noc3ccccc23)c(OC)c1	-6%	21µM*	i	6%	?	24%
O=C(c1ccc(Cl)cc1)C1CCCN(C(=O)/C=C/c2ccccn2)C1 (stereo unspecified)	0%	21µM*	i	-24%	23µM*	9%
CC(=O)c1ccc(-c2cnc3c(NC=O)cc(-c4ccc(C(=O)NC5CC5)cc4)cn23)cc1	5%	5.2µM*	?	?	5.8µM*	?
O=C(c1ccc(-c2ccccc2)cc1)C1CCCN(C(=O)c2ccncc2)C1 (stereo unspecified)	-20%	?	i	-25%	3.7µM*	-20%
CCOc1ccccc1CNC(=O)C1CCN(C2=NS(=O)(=O)C(c3ccc(C)c(C)c3)=C2C)CC1	1%	-16%	i	2%	3%	-13%
O=C(CCCCN1CCCCC1)c1ccccc1	-20%	-14%	i	-1%	-8%	0%

Assay outcomes from PubChem BioAssay.
